In PubChem BioAssay (NCATS):
Results filed as inconclusive are left out. A call without a number means that no potency is given here. Active and inactive are the calls of the source. Unless noted, calls come from the whole dose curve; as a rule, active = well fitted curve in the direction sought with a large enough effect; inconclusive = small, poorly fitted or top-dose-only effect, or another doubt; inactive = no such curve, though single readings can be large; an effect the other way counts as inactive or inconclusive.

Columns and labels:
[1] = biological target: Cytochrome P450 2C9 (Homo sapiens) (UniProt P11712); assay: Cytochrome P450 family 2 subfamily C member 9 (CYP2C9) small molecule antagonists: luciferase biochemical (cell-free) qHTS assay (AID 1645842; active = well fitted curve in the direction sought with a large enough effect in the repeat runs; an effect the other way counts as inactive or inconclusive; note: nearly all actives have a fitted effect of over 55% in size; note: potency is the fitted concentration of half-maximal effect)
Chain of Cytochrome P450 2C9 (Homo sapiens) (P11712 whole entry, looked up): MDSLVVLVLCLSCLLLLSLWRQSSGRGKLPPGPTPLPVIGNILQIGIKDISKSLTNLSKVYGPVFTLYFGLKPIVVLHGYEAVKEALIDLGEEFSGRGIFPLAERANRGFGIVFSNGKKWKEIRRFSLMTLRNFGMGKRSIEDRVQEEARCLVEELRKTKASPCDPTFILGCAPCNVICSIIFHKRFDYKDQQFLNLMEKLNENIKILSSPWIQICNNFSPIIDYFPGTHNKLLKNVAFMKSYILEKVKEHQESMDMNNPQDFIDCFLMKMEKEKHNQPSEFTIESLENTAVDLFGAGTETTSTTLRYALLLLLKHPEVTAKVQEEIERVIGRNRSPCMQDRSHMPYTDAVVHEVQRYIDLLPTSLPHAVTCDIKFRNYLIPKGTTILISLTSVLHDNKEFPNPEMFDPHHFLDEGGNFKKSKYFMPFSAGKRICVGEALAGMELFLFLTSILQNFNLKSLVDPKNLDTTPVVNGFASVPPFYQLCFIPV
How it was run: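 Luminescence, after 20 min with luciferin detection reagent, reflected CYP2C9 turnover during a 1 h NADPH-driven reaction at 37C. Enzyme-substrate mix contained 0.4% bovine serum albumin and was preincubated with compound 10 min at room temperature.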

[2] = Primary qHTS for inhibitors of nuclear receptor binding SET domain protein 2 (NSD2) in an isogenic RCH-ACV NSD2 p.E1099K mutant (9B) (AID 1645876); note: nearly all actives have a fitted effect of over 70% in size
[3] = Primary qHTS for inhibitors of nuclear receptor binding SET domain protein 2 (NSD2) in an RCH-ACV wild type WT cells (2C) (AID 1645877); note: nearly all actives have a fitted effect of over 70% in size

Question: Which Potency [1] does the source give for CC(=O)N[C@@H](Cc1ccc(O)cc1)C(=O)O here?
Answer: Its Potency is “inactive”.

Question: What about the Potency [2] of the same compound?
Answer: The Potency was “inactive”.

Question: What about the Potency [3] of the same compound?
Answer: The Potency was “inactive”.

Question: What does the source list for O=C(NCC(O)CO)c1c(I)c(C(=O)NCC(O)CO)c(I)c(N(CCO)C(=O)CO)c1I (centres undefined)?
Answer: Potency [1]: inactive; Potency [2]: inactive

Question: What does the source list for O=C(O)C(S)C(S)C(=O)O (centres undefined)?
Answer: Potency [1]: inactive; Potency [2]: inactive; Potency [3]: inactive

Question: For CC(C)c1cc2c(cc1S(=O)(=O)O)[C@@]1(C)CCC[C@@](C)(C(=O)O)[C@@H]1CC2, which Potency [1] is on record?
Answer: Its Potency is “inactive”.

Question: And the Potency [2]?
Answer: Its Potency is “inactive”.

Question: What about the Potency [3] of the same compound?
Answer: The Potency was “inactive”.

Question: For O=C(O)c1ccccc1C(=O)Nc1ccc(S(=O)(=O)Nc2nccs2)cc1, which Potency [1] is on record?
Answer: The Potency was “inactive”.

Question: What about the Potency [2] of the same compound?
Answer: The Potency was “inactive”.

Question: And the Potency [3]?
Answer: The Potency was “inactive”.

Question: For O=C1C(c2[nH]c3ccccc3c2O)=Nc2ccccc21, which Potency [1] is on record?
Answer: The Potency was “inactive”.

Question: And the Potency [2]?
Answer: Its Potency is “inactive”.

Question: What about the Potency [3] of the same compound?
Answer: The Potency was “inactive”.

Question: For CC1CCN(CCCC(=O)c2ccc(F)cc2)CC1, which Potency [1] is on record?
Answer: The Potency was “inactive”.

Question: What about the Potency [2] of the same compound?
Answer: Its Potency is “inactive”.

Question: And the Potency [3]?
Answer: Its Potency is “inactive”.

Question: For O=C(O)COC(=O)Cc1ccccc1Nc1c(Cl)cccc1Cl, which Potency [1] is on record?
Answer: Its Potency is 17.4 µM (active).

Question: And the Potency [2]?
Answer: Its Potency is “inactive”.

Question: What about the Potency [3] of the same compound?
Answer: Its Potency is “inactive”.

Question: For CC[C@]12CCCN3CCc4c(n(c5ccccc45)[C@@](O)(C(=O)OC)C1)[C@@H]32, which Potency [1] is on record?
Answer: The Potency was “inactive”.

Question: What about the Potency [2] of the same compound?
Answer: Its Potency is “inactive”.

Question: And the Potency [3]?
Answer: The Potency was “inactive”.

Question: For CC[N+](CC)(CC(=O)Nc1c(C)cccc1C)Cc1ccccc1, which Potency [1] is on record?
Answer: Its Potency is “inactive”.

Question: What about the Potency [2] of the same compound?
Answer: The Potency was “inactive”.

Question: And the Potency [3]?
Answer: The Potency was “inactive”.

Question: Which results are given for CC(=O)OCC(COC(C)=O)OC(C)=O?
Answer: Potency [1]: inactive; Potency [2]: inactive; Potency [3]: inactive

Question: Which Potency [1] does the source give for O=C(c1ccccc1)C(O)c1ccccc1 (centres undefined) here?
Answer: Its Potency is “inactive”.

Question: What about the Potency [2] of the same compound?
Answer: The Potency was “inactive”.

Question: And the Potency [3]?
Answer: Its Potency is “inactive”.

Question: Which Potency [1] does the source give for Cc1cc(NC(=O)C2=C(O)c3ccccc3S(=O)(=O)N2C)no1 here?
Answer: The Potency was “inactive”.

Question: And the Potency [2]?
Answer: The Potency was “inactive”.

Question: What about the Potency [3] of the same compound?
Answer: The Potency was “inactive”.

Question: Which results are given for CCc1cccc(CC)c1NC(=O)CN(CC(=O)O)CC(=O)O?
Answer: Potency [1]: inactive; Potency [2]: inactive; Potency [3]: inactive

Question: Which results are given for CC(CSC(=O)c1ccccc1)C(=O)N1C[C@@H](Sc2ccccc2)C[C@H]1C(=O)O (some centres undefined)?
Answer: Potency [1]: inactive; Potency [2]: inactive; Potency [3]: inactive
